Reference: ChEMBL document CHEMBL3988442, “University of Dundee, Small-Polar-MMV Screening Library” (2021)
The whole screen tested about 48,000 compounds, of which about 13,000 (27%) showed an effect of 50% or more. This is one part of the list.

test system: Wolbachia pipientis; assay: Anti-Wolbachia Cell-Based Screen; assay type: functional; design: scale not given: in the data most compounds retested in dose-response had high values; settings: 5 µM

Row | Compound | Percent Effect [%]
1 | CCN(CC)C(=O)c1ccc(COc2ccccc2C#N)o1 | -6.305
2 | O=C(NCc1nncn1-c1ccccc1)C1CC(=O)N(CC2CC2)C1 (stereo not drawn) | -5.786
3 | CCc1c(C(=O)O)nnn1-c1ccc(C)cc1C | 82.86
4 | CC[C@H]1CN(C(=O)c2cnc(CN3CCCC3)s2)CC[C@@]1(C)O | 12.41
5 | CC(=O)N1CCCc2cc(NC(=O)NCCc3cnn(C)c3)ccc21 | -10.98
6 | COc1ccccc1CN1C[C@@H](F)[C@@H](OCc2nc3ncccc3[nH]2)C1 | -5.339
7 | Cn1nc(COCC2CC2)c2c1CCN(C(=O)c1ccno1)C2 | 2.608
8 | CN(CCn1cccn1)S(=O)(=O)c1ccc(C#N)cc1 | -4.99
9 | Cc1ncc(CNC(=O)c2nn(C)c3c2CS(=O)(=O)CC3)s1 | 8.614
10 | CCC(O)CN1CCN(C(=O)c2sccc2C2CC2)CC1 (stereo not drawn) | 131.2
11 | c1csc(-c2noc(CCCN3CCCC3Cn3cccn3)n2)c1 (stereo not drawn) | -9.384
12 | c1ccc(CCN2CCOC(CNc3cccnn3)C2)nc1 (stereo not drawn) | 95.59
13 | CC(NC(=O)COc1ccc(Cl)cc1Cl)c1nncn1C(C)C (stereo not drawn) | 0.4331
14 | Cc1cnc(CCNC(Cc2ccncc2)C(F)(F)F)s1 (stereo not drawn) | 4.089
15 | O=C(O)C(F)(F)F.O=C(c1ccco1)N1CC[C@@H]2CN(C3CCOCC3)CCO[C@@H]2C1 | 107.9
16 | c1cncc(-n2cnnc2CC2CCNCC2)c1 | -4.344
17 | O=C(CC1CC1)N1CCC2(CCCN(c3ncccn3)C2)CC1 | -10.65
18 | CCC(=O)N1CCC(NC2CCSCC2)C1 (stereo not drawn) | -15.97
19 | Cc1nc(C)c(CN2CCC(N(C)Cc3nnc(C4CC4)o3)C2)s1 (stereo not drawn) | 83.42
20 | CCn1cc(S(=O)(=O)NC(CO)Cc2c[nH]c3ccccc23)cn1 (stereo not drawn) | -10.13
21 | Cc1ccc(-c2cc(C(=O)NCCN3CCOCC3)n[nH]2)s1 | 2.618
22 | O=C(O)C(F)(F)F.O=C1N(CC2CC2)CCC12CCCN(c1ncc(F)cn1)C2 (stereo not drawn) | 107.4
23 | Cc1cc(C)c(CNC(=O)N(C)CC2CCCCO2)c(=O)[nH]1 (stereo not drawn) | -5.607
24 | CCCS(=O)(=O)N1CCC2(CCC(=O)N(CCc3ccncc3)C2)CC1 | 3.257
25 | COC(=O)C(C)(C)NC(=O)c1scnc1Cl | 4.833

Row | Compound | Percent Effect [%]
26 | CN(C)CCNC(=O)c1cc2n(n1)CCN(C(=O)CC(C)(C)C)C2 | 4.361
27 | O=C(c1cccs1)N1CC[C@H]2[C@@H]1CCC(=O)N2c1cccnc1 | -2.771
28 | Cc1ccc(Cl)cc1NC(=O)C1CC(=O)N(Cc2ccccn2)C1 (stereo not drawn) | -6.487
29 | COC1CCN(S(=O)(=O)N2CCCC(c3cccc(C(=O)O)c3)C2)CC1 (stereo not drawn) | 12.84
30 | Cc1sc2nc(C(F)(F)F)nc(N3CCN(C)CC3)c2c1C | 8.571
31 | CC(C)c1nnc2n1CCN(C(=O)c1ccc(-n3cnnc3)cc1)C2 | -1.108
32 | CCC(=O)c1ccc(OCC(=O)NC(C)c2nnc(C)[nH]2)cc1 (stereo not drawn) | 8.329
33 | O=C1CCCN1Cc1ncn2c1CN(C(=O)NC1CCCCC1)CCC2 | 133.6
34 | CC(C)(C)C(=O)N1CCN(Cn2nccc2-c2cccnc2)CC1 | -27.57
35 | O=C(c1cccnc1N1CCOCC1)N1CCCC1Cn1cccn1 (stereo not drawn) | 1.919
36 | CCN1CC2(CCN(C(=O)C3CSC(C)(C)C(=O)N3)CC2)CC1=O (stereo not drawn) | -12.94
37 | Cn1cc(N2CC3(CCN(S(=O)(=O)C4CC4)C3)CC2=O)cn1 (stereo not drawn) | -15.9
38 | CN(C)Cc1cnc2n1CCN(Cc1ccsc1)CC2.O=C(O)C(F)(F)F.O=C(O)C(F)(F)F | -11.04
39 | COc1nc2c(cc1C(=O)N1CCCOC(CN3CCCC3)C1)CCC2 (stereo not drawn) | -1.335
40 | CCS(=O)(=O)N1CCCC(c2nc3ccccc3n2C(C)C)C1 (stereo not drawn) | -13.43
41 | Cl.NCC1CCCCN1C(=O)Cc1cccc(Cl)c1 (stereo not drawn) | -19.94
42 | O=C1O[C@@H]2CN(c3ccncc3)C[C@@H]2N1CCCc1ccc(F)cc1 | -4.206
43 | CN1CCOC(CNCc2coc(-c3cccc(Cl)c3)n2)C1 (stereo not drawn) | 93.12
44 | COc1ccc(CNCCc2ccn(-c3ccccc3)n2)cc1O | 7.82
45 | Cc1ccc(CC(=O)N2CCCCC2Cn2cccn2)cn1 (stereo not drawn) | 89.03
46 | CC(C)Nc1ncccc1C(=O)NCc1ncc[nH]1 | 7.716
47 | COCC1CCCN(CCCc2cccc(OC)c2)C1 (stereo not drawn) | 6.457
48 | COCCOC[C@]1(CNCc2ccc(OC)cc2)C[C@@H](O)[C@@H](O)C1.Cl | 6.755
49 | CN1Cc2c(C(=O)NC3CCCCC3)ncn2-c2ccccc2S1(=O)=O.O=C(O)C(F)(F)F | 115.3
50 | OCCOc1cc(F)ccc1NCc1nc(-c2ccoc2)no1 | -6.724

Row | Compound | Percent Effect [%]
51 | COc1ccc(-c2noc(C3CC(C(C)C)=NO3)n2)cc1 (stereo not drawn) | -24.09
52 | CC(C)COC(=O)N1CCCN(Cc2nnc(C(C)(C)C)o2)CC1 | -7.056
53 | CNC(=O)[C@H]1C[C@@H]2CN(C(=O)c3cscn3)C[C@@H]2N1S(C)(=O)=O | -14.13
54 | Cc1c(C(=O)O)oc2ccc(I)cc12 | 125.9
55 | CC(C)NC(=O)NC(=O)C(C)N1CCN(C2CCN(C(C)C)CC2)CC1 (stereo not drawn) | -25.53
56 | Cc1cnn(C2CCCN(C(=O)CCc3cscn3)C2)c1 (stereo not drawn) | 115.3
57 | CCS(=O)(=O)N(C)C1CCN(C(=O)c2ccc(C)c(C)c2)CC1 | -2.68
58 | O=C(COCC1CCCO1)N1CCCN(Cc2ccccc2F)CC1 (stereo not drawn) | -31.39
59 | CC(C)Oc1cccc(CN(C)C(=O)Nc2cccn(C)c2=O)c1 | -28.92
60 | COC(=O)[C@H]1CCCCN1C(=O)c1cccc(-n2cccn2)c1 | -1.168
61 | Cc1ccc(N(CCC#N)C(=O)CCc2cccnc2)cc1C | 98.05
62 | CCN(CC)c1ncccc1CNCc1cc2ccccc2s1 | 111.2
63 | Cc1cc(C)n(C2CCN(C(=O)c3cn4ccsc4n3)C2)n1 (stereo not drawn) | -17.41
64 | CCc1cn[nH]c1C1CCCN(C(=O)c2cc(C#N)c(=O)[nH]c2C)C1 (stereo not drawn) | -3.715
65 | CNC(=O)c1cc2c(nc1N(C)C)CCN(S(=O)(=O)CC(C)C)CC2.O=C(O)C(F)(F)F | -14.6
66 | Cc1ccc(C(=O)O)cc1-c1cccc(C(C)N(C)C)c1 (stereo not drawn) | -7.98
67 | CCCc1nc(CN2CCCCC2Cn2cncn2)cs1 (stereo not drawn) | 92.11
68 | OC1(Cn2ccc3ccncc32)CCN(Cc2ccccn2)CC1 | -11.69
69 | CN(C)C(=O)CO[C@H]1CN(Cc2ccoc2)[C@@H]2COC[C@H]12.O=C(O)C(F)(F)F | 107.9
70 | Cc1cccc2c1nc1n2[C@@H](CNC(=O)c2cncnc2)COC1 | -4.11
71 | O=S1(=O)CCC(N2CCN(c3cc(C(F)(F)F)ccn3)CC2)C1 (stereo not drawn) | 0.5225
72 | Cc1ccc(C(=O)N(C)Cc2cc(Br)cs2)cn1 | 108.4
73 | Cn1cc(CN2CCCCC2c2ccc(-c3cccc(Cl)c3)nc2)cn1 (stereo not drawn) | 64.04
74 | CC(C)COCc1cncc2c1CCN(Cc1cnn(C)c1)C2.O=C(O)C(F)(F)F.O=C(O)C(F)(F)F | -4.372
75 | COc1cc(C(=O)N2CCCS2(=O)=O)ccc1C | -0.1842

Row | Compound | Percent Effect [%]
76 | COc1nn(C)c2c1CCCN(S(=O)(=O)c1cccs1)C2 | 2.697
77 | Cl.c1cnc2c(c1)cc([C@H]1CCCO1)n2CCN1CCCCC1 | -14.33
78 | Cc1cccc(C2CCCN2C(=O)CCS(C)(=O)=O)c1C (stereo not drawn) | -5.02
79 | O=C(Cn1cc(Cl)cn1)Nc1ccc2c(c1)OCO2 | 1.967
80 | C/C=C(\C)CN1C[C@H](NC(=O)c2cc[nH]c2C)[C@@H](C2CC2)C1 | -10.95
81 | CCc1noc(CC)c1CNC(=O)Nc1cccc(C(=O)N(C)C)c1 | 14.38
82 | CCOCC1CN(C(=O)c2ccoc2)Cc2cnn(C)c21 (stereo not drawn) | 92.74
83 | Cc1nc(N2CCCC2)nc2c1CCN(C(=O)CC1CC1)CC2 | 43.96
84 | COc1cccc(CCn2ccnc2-c2cn(C3CCNCC3)nn2)c1 | 111.7
85 | CCc1cnc2c(c1Nc1cccc(OC)c1)c(=O)n(C)c(=O)n2C | 98.75
86 | CNS(=O)(=O)c1ccc(CCC(=O)NCc2cccc(OC)c2)cc1 | 110.9
87 | O=c1c2cccc(F)c2ncn1CCN1CCOCC1 | 0.8234
88 | CN(CCOc1ccc(Cl)cc1)Cc1ccc(S(=O)(=O)N(C)C)o1 | 82.71
89 | CCCNC(=O)NCc1nc(C)c(C)o1 | -5.382
90 | Cc1ccc(N2CCCC(NCCCS(C)(=O)=O)C2)nn1 (stereo not drawn) | 0.9171
91 | CCOCCCn1c(NC(=O)c2ccnc(C)n2)nc2ccccc21 | 73.67
92 | Cc1noc(C)c1CN1CCC2(CC1)NC(=O)CC2c1ccccc1.O=C(O)C(F)(F)F (stereo not drawn) | 92.37
93 | Cc1cn2c(=O)c(-c3ccnc(N[C@@H](C)CO)n3)cnc2s1 | 99.21
94 | Cc1cc(C(=O)N2C[C@H](C(C)C)[C@@H](N(C)C)C2)cs1 | 81.51
95 | CCOCc1cnc2n1CCN(Cc1scnc1C)C2C.O=C(O)C(F)(F)F (stereo not drawn) | -10.4
96 | Cn1ncc2c(=O)[nH]c(CN(Cc3ccco3)C3CCCC3)nc21 | 8.263
97 | CS(=O)(=O)N1C[C@@H]2COC[C@]2(C(=O)NCCc2cccs2)C1 | -42.96
98 | CC(C)(Oc1ccc(C(N)=O)cc1)C(=O)N(CCC#N)C1CC1 | 118.6
